# Data: the supplement of paper PMC12669032
# A number with no mark means an inactive call.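 Rule for the calls: active = AUC reduced over 20% with Padj below 0.05 in at least 2 of 3 replicates; inactive = otherwise.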
# Assays:
# Experiment in all cases: growth AUC relative to DMSO control (median of replicates) (fraction); higher = more growth (less inhibition), active = hit call of the paper
# Conditions in all cases: 20 µM; 24 h
# Akkermansia muciniphila = system: Akkermansia muciniphila
# Outline: (§1)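 Three biological replicates, each grown on a separate day, were combined as a median for every value. In each, a gut bacterial monoculture in mGAM started at OD600 0.05 and grew anaerobically at 37 °C with 20 µM compound (1% DMSO), with OD600 read hourly over 24 h. Area under the growth curve was normalised against the plate median of solvent-only wells, or against row and column medians on the industrial chemical plate, after the minimum OD was set to 0.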
# Bacteroides caccae = system: Bacteroides caccae
# Outline: as §1
# Bacteroides clarus = system: Bacteroides clarus
# Outline: as §1
# Bacteroides dorei = system: Bacteroides dorei
# Outline: as §1
# Bacteroides stercoris = system: Bacteroides stercoris
# Outline: as §1
# [1] = system: Bacteroides thetaiotaomicron
# Outline: as §1
# Bacteroides uniformis = system: Bacteroides uniformis
# Outline: as §1
# [2] = system: Bifidobacterium longum subsp. longum
# Outline: as §1
# Clostridium difficile = system: Clostridium difficile
# Outline: as §1
# Collinsella aerofaciens = system: Collinsella aerofaciens
# Outline: as §1
SMILES,growth AUC (Akkermansia muciniphila),growth AUC (Bacteroides caccae),growth AUC (Bacteroides clarus),growth AUC (Bacteroides dorei),growth AUC (Bacteroides stercoris),growth AUC [1],growth AUC (Bacteroides uniformis),growth AUC [2],growth AUC (Clostridium difficile),growth AUC (Collinsella aerofaciens)
O=[N+]([O-])c1ccc2c(c1)Cc1ccccc1-2,0.896,0.995,1.01,0.991,0.981,0.985,1,1.06,0.992,1
COC(=O)C(Cl)Cc1ccc(Cl)cc1 (stereo not given),1.01,0.921,0.973,0.99,1.03,1.02,0.921,1.01,0.983,0.936
COc1cc(Cl)ccc1Oc1ccc(Cl)cc1Cl,1.03,0.902,0.933,0.948,0.93,0.984,0.98,0.872,1.01,1.01
COC(=O)c1ccccc1S(=O)(=O)NC(=O)n1nc(OCC(C)O)n(C)c1=O (stereo not given),0.933,1,0.962,0.992,0.982,0.994,1.03,0.956,0.951,1.02
CCOC(N)=O,1.13,1.01,1.02,1.04,1.17,1.01,1.01,1.06,1.01,1.01
Cc1c(Br)c2ccc(F)cc2n1S(=O)(=O)c1ncn(S(=O)(=O)N(C)C)n1,0.998,1.05,1,1.01,0.997,1,0.993,1.05,1.07,1.07
C/C=C/C(=O)Oc1c(C(C)CCCCCC)cc([N+](=O)[O-])cc1[N+](=O)[O-] (mixture of isomers),1,0.285 (active),0.0314 (active),0.0151 (active),0.0105 (active),0.569 (active),0.448 (active),0.289 (active),0.0443 (active),0.789 (active)
CCOC(=O)c1nc(C(Cl)(Cl)Cl)n(-c2ccc(Cl)cc2Cl)n1,0.908,1,1,0.99,0.861,0.966,0.968,0.983,0.983,0.952
CCSc1nc(NC(C)C)nc(NC(C)C)n1,0.919,1.01,0.923,0.983,0.88,0.863,0.948,0.984,1.03,0.995
CC(C)(C)C(O)/C(=C\c1ccc(Cl)cc1)n1cncn1 (stereo not given),1.05,0.903,0.987,0.919,1.19,0.958,0.973,1.04,0.991,0.969
N#CC(=NOCC1OCCO1)c1ccccc1,1.03,0.834,0.992,0.963,1.06,0.981,0.96,1.06,1.02,0.936
CN1CCC[C@H]1c1cccnc1,0.753,0.995,0.997,1.04,1,0.984,0.981,1.01,0.951,1.04
CCCN(CCOc1c(Cl)cc(Cl)cc1Cl)C(=O)NC=O,1.04,0.938,0.948,0.947,1.07,0.94,0.957,0.968,1.01,0.995
COC(=O)CC(NC(=O)[C@@H](NC(=O)OC(C)C)C(C)C)c1ccc(Cl)cc1 (stereo not given in full),1.08,0.934,0.991,1.02,1.34,0.981,0.934,1.01,1.01,0.963
CC(C)Nc1nc(N)nc(Cl)n1,0.991,1.03,1.03,1.01,1.07,1.04,1.01,1,1.03,1.02
CCCCN(C)C(=O)Nc1ccc(Cl)c(Cl)c1,0.739,0.886,0.952,0.97,1.16,0.899,0.864,0.951,0.943,1
CC(=O)Oc1c(Cl)c(Cl)c(Cl)c(Cl)c1Cl,0.861,0.559 (active),0.585 (active),0.66 (active),0.448 (active),0.565 (active),0.52 (active),0.942,0.784 (active),0.937
NS(=O)(=O)[O-].[NH4+],1.11,1.01,1.03,1.02,1.05,1.02,1.05,1.06,1.05,0.998
C/C=C/C=C/CCCCCCCO,0.879,1.03,0.982,1.02,1.07,0.969,1,1.01,0.984,1.02
CCOC(=O)/C(Cl)=C/c1cc(N2C(=O)C3=C(CCCC3)C2=O)ccc1Cl,0.947,0.97,0.934,0.99,0.834,0.924,0.937,0.912,1.03,1.03
COc1cc(OC)nc(NC(=O)NS(=O)(=O)Nc2ccccc2C(=O)N(C)C)n1,1.01,1,0.983,1.02,0.982,0.986,1.01,0.975,0.974,0.992
COC(=O)CSc1cc(N=c2sc(=O)n3n2CCCC3)c(F)cc1Cl,1.11,1,0.999,0.945,1.04,0.94,0.988,0.985,0.982,1.01
ClC=C(c1ccc(Cl)cc1)c1ccc(Cl)cc1,1.05,0.896,0.959,0.914,0.945,0.975,0.996,1,0.977,0.893
O.O.O=[N+]([O-])c1ccc([O-])cc1.[Na+],1.02,0.999,1,0.988,1.09,1.02,0.989,1.08,1.04,1.02
O=c1cccc2n1CCn1c-2cccc1=O,1.11,1.03,0.986,0.918,1,0.995,1.02,0.969,0.993,0.98
c1ccc2c(c1)ccc1ccccc12,1.02,0.983,1.01,0.996,0.999,1.01,1,1.01,1,1.02
S=C([S-])NCCNC(=S)[S-].S=C([S-])NCCNC(=S)[S-].[Mn+2].[Zn+2],0.974,1.02,1.1,1.06,1.06,0.975,1.07,1.03,0.994,1.03
COC1CCC2(CC1)NC(=O)C(c1cc(C)ccc1C)C2O (stereo not given),1.08,0.974,1.04,1.02,1.14,0.999,1.02,1.05,1.01,1.05
COC(=O)c1ccc(I)cc1S(=O)(=O)[N-]C(=O)Nc1nc(C)nc(OC)n1.[Na+],1.25,0.901,0.992,0.933,1.01,1.06,0.941,1.01,0.991,0.977
